# Measured values from PMC4336329 (PLoS ONE, 2015).
# About 14,000 (4.5%) of roughly 310,000 compounds showed an effect of 50% or more. The effect is printed as a negative number. Only a selection was taken, and strong results are over-represented in it overall.
# Target: human ether-à-go-go-related gene (hERG) potassium channel (human, UniProt Q12809)
# Experiment: primary screen, population patch clamp on CHO cells stably expressing hERG; higher = less effect of the substance
# 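Also: peak tail current of the secondary pulse compared with the same well before compound.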
# Sequence of human ether-à-go-go-related gene (hERG) potassium channel (Q12809 whole entry, looked up): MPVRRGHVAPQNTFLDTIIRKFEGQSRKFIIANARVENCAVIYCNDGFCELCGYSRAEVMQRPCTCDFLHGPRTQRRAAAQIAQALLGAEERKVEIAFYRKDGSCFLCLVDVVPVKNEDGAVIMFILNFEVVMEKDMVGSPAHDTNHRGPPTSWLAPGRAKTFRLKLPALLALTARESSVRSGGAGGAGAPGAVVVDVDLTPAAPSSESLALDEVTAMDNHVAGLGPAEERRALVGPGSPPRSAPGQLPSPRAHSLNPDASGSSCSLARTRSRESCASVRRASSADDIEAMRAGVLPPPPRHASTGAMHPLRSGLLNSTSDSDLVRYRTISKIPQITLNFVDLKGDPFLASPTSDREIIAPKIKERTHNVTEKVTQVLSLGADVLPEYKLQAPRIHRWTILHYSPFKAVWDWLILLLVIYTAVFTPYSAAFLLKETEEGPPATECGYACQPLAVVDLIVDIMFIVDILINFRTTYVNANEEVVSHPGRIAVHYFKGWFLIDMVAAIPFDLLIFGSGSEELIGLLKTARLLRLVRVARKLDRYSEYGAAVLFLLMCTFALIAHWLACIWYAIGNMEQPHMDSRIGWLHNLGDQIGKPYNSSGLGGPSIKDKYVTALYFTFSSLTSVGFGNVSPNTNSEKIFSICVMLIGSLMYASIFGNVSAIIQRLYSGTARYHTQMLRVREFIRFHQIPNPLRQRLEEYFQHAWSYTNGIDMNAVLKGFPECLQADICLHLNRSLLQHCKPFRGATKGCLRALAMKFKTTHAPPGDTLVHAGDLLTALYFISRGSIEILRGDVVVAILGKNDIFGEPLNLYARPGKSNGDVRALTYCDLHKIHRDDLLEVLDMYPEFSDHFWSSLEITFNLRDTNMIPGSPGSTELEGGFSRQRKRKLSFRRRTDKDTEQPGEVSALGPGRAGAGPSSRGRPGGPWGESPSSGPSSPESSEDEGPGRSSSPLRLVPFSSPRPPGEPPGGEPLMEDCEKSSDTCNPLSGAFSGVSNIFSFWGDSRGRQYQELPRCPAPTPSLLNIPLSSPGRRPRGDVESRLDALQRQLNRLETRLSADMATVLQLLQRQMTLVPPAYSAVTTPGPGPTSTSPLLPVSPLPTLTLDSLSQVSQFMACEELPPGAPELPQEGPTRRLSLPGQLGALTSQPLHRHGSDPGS
row,Structure (SMILES),"hERG current change (%, negative = inhibition) at 10uM"
1,CC(C)(C)c1ccc(OCCC(=O)Nc2cccc(S(=O)(=O)N3CCCCC3)c2)cc1,16.4%
2,N#C/C(=C\c1ccccc1)C(=O)Nc1ccccn1,12.7%
3,CNCC(=O)Nc1ccc(OC(F)(F)F)cc1.Cl,-3.92%
4,Cc1ncc(CN2CCCC(C(=O)Nc3ccc(-n4ccnc4C)cc3)C2)cn1 (centres unmarked),12.8%
5,CCCNC(=O)NC(C)C12CC3CC(CC(C3)C1)C2 (centres unmarked),-12.6%
6,CCCCCn1c(=O)[nH]c2cc(C(=O)NCCCN3CCCCC3)ccc2c1=O,-33.5%
7,Cc1ccc2oc(=O)cc(CN3CCC(C)CC3)c2c1,10.8%
8,O=C(Nc1ccc(C(=O)O)cc1)/C(=C\c1ccc([N+](=O)[O-])cc1)NC(=O)c1ccc(Br)cc1,7.58%
9,O=C(COc1ccccc1)N1CCN(S(=O)(=O)c2cccc([N+](=O)[O-])c2)CC1,-47.3%
10,Cc1cccc(CN2CCC(CNC(=O)Nc3ccc(F)c(Cl)c3)CC2)c1,-74.9%
11,O=C(CN1CCCCC1)Nc1ccccc1,-1.04%
12,Cl.O=C(CN1CCCC1)Nc1cccc(Cl)c1,-3.66%
13,CCN(CC)CCN1C(=O)Cn2c(C)c(C)c3cccc1c32.Cl,-52.4%
14,O=C(COC(=O)C1CCN(S(=O)(=O)c2cccs2)CC1)NCc1ccc(F)cc1,-49.7%
15,CCC(C(=O)NC1CC1)n1nc(C)c2c(C)n(-c3ccccc3)nc2c1=O (centres unmarked),8.02%
16,CCCCCc1cc(=O)oc2c(C(CCN(CC)CC)c3ccc(N(C)C)cc3)c(OC)cc(OC)c12 (centres unmarked),-33.6%
17,COc1cccc(CC(=O)Nc2nc3ccccc3[nH]2)c1,10.7%
18,CCOc1ccc(S(=O)(=O)Nc2ccc(C(=O)NCc3ccncc3)cc2)cc1,-22.2%
19,C=CCn1c(CCNC(=O)c2cccs2)nnc1SCC(=O)Nc1cccc(Cl)c1C,-57.6%
20,CCn1nc(C)c(CN2CCc3c([nH]c4ccccc34)C2c2ccc(F)c(OC)c2)c1C (centres unmarked),-48.2%
21,OCc1csc(=Nc2ccccc2)n1-c1ccccc1,0.29%

row,Structure (SMILES),"hERG current change (%, negative = inhibition) at 10uM"
1,CCOc1ccc(N(CC(=O)N2CCN(Cc3ccccc3)CC2)S(C)(=O)=O)cc1,-12.2%
2,Cc1ccccc1C(=O)NC1CCN(Cc2nnnn2Cc2ccccc2)CC1,-47.8%
3,O=C(c1cccn2c(=O)c3ccc(Cl)cc3nc12)N1CCC2(CC1)OCCO2,-11.2%
4,O=C(c1ccc(Br)s1)N1CCN(Cc2ccc3c(c2)OCO3)CC1,-36.3%
5,Cc1ccc(S(=O)(=O)N(C)c2ccc(OCC(=O)N3CCCC(C(F)(F)F)C3)cc2)cc1 (centres unmarked),-39.9%
6,COc1ccc(Nc2nc(NCC3CCCO3)c3ccccc3n2)c(OC)c1.Cl (centres unmarked),-71.7%
7,O=C(c1cc(F)cc2c1OCOC2)N1CCN(c2ccc(F)cc2)CC1,-16%
8,c1ccc(N2CCN(c3nnnn3-c3ccccc3)CC2)cc1,-11.2%
9,CCOC(=O)c1c(N)sc(C(O)(C(F)(F)F)C(F)(F)F)c1-c1ccc(Cl)cc1,-4.79%
10,CCC(=O)N1CCN(c2nnc(-c3ccccc3)c3ccccc23)CC1,-13.5%
11,CN(Cc1cnn(C)c1)C(=O)C1CCC(=O)N(Cc2ccc(Cl)cc2)C1 (centres unmarked),-9.64%
12,COc1ccc(CCNC(=O)C2CCCCC2C(=O)O)cc1OC (centres unmarked),-2.9%
13,O=C(/C=C/c1cn(-c2ccccc2)nc1-c1cccnc1)N1CCCCC1,-49.7%
14,CC(C)OCC(O)CN1CCN(CCN2C(=O)c3cccc4cccc(c34)C2=O)CC1.Cl (centres unmarked),-51.7%
15,CCn1cc(C(=O)NCC2CCCO2)c(=O)c2cc(S(=O)(=O)N(C)C3CCCCC3)ccc21 (centres unmarked),-31.6%
16,COCCCNC(=O)CSc1nc2ccc(N3CCOCC3)cc2c(=O)n1CCc1ccccc1,-59.8%
17,O=C(COC(=O)C1CCN(S(=O)(=O)c2cccs2)CC1)c1ccccc1,20.6%
18,O=C(CSc1nnc(CNc2ccc(F)cc2)o1)N1CCCc2ccccc21,2.24%
19,CSc1ccc(CN2CCC(CO)(CCOc3ccccc3)CC2)cc1,-78.4%
20,CCOC(=O)c1cc2c(=O)n3ccccc3nc2n(Cc2ccco2)c1=NC(=O)c1ccc(OC)cc1,-54.3%
21,CCCOc1ccc(C2NC(=S)NC(c3ccccc3)=C2C(=O)Nc2ccc(C)cc2)cc1OC (centres unmarked),0.514%

row,Structure (SMILES),"hERG current change (%, negative = inhibition) at 10uM"
1,CC(C)(C)OC(=O)NCCCC[C@H](NC(=O)c1nc[nH]c1C(=O)NC(c1ccccc1)c1ccccc1)C(=O)OC(C)(C)C,8.48%
2,CN(C(=O)/C=C/c1ccc2c(c1)OCO2)c1ccccc1,-4.59%
3,CCN(C(=O)CSc1nc2ccccc2o1)C1CCS(=O)(=O)C1 (centres unmarked),-3.25%
4,Cn1c(=O)n(CCc2ccccc2)c(=O)c2c1nc1n2CCN1Cc1ccco1,-55.5%
5,COc1ccc(-n2nc(C(=O)NCC(=O)NCc3ccco3)c3ccccc3c2=O)c(OC)c1,11.3%
6,CN1CCN(c2nc(Nc3ccc(O)cc3)nc3ccccc23)CC1.Cl,-34.9%
7,CC(C)OCCCn1c(SC(C)C(=O)NCC2CCCO2)nc2cc(Cl)ccc2c1=O (centres unmarked),-20.6%
8,Fc1ccccc1C1c2[nH]c3ccccc3c2CCN1Cc1cccn1-c1ncccn1 (centres unmarked),-50.6%
9,CCc1ccccc1S(=O)(=O)Cc1ccc(C(=O)NCC2CCCO2)o1 (centres unmarked),-23%
10,CC(C)CCN1CCN(Cc2cccs2)CC1CCO (centres unmarked),-10.7%
11,CC12CCC(C(=O)O)(c3nc4cc([N+](=O)[O-])ccc4nc31)C2(C)C (centres unmarked),-1.75%
12,CCOC(=O)CC(NC(=O)c1cc2cc(Br)ccc2oc1=O)c1cccc([N+](=O)[O-])c1 (centres unmarked),-27.5%
13,CCn1c(SCC(=O)Nc2nc3c(s2)CCCC3)nnc1-c1ccccc1,-56.2%
14,Cc1ccc(NC(=O)CN(C)Cc2cc(=O)n3ccsc3n2)cc1,-7.66%
15,CCn1c(=O)c(C(=O)CC#N)c(N)n(Cc2ccccc2)c1=O,-4.73%
16,CCOC(=O)C[N+](C)(C)CCOC1CC2CCC1(C)C2(C)C.[Cl-] (centres unmarked),10.3%
17,CC(C)OC(=O)CN1CCN(c2ccc(Cl)cc2)CC1,1.73%
18,CCc1nnc(NC(=O)C2CCN(c3cnccn3)CC2)s1,4.24%
19,C=CCOc1ccccc1CN1CCC(Cc2ccccc2)CC1,-70.3%
20,COc1ccc(Cn2c(-c3ccc(OC)cc3)nc3ccccc32)cc1,-36.9%
21,C/C(=C/c1ccccc1)C(=O)N1CCN(c2ccc(F)cc2)CC1,-42.2%

row,Structure (SMILES),"hERG current change (%, negative = inhibition) at 10uM"
1,O=c1[nH]c2ccc(S(=O)(=O)N3CCN(C4CCCCC4)CC3)cc2[nH]c1=O,0.776%
2,Cc1oc(-c2ccccc2F)nc1CS(=O)(=O)CC(=O)NCc1ccco1,-27.3%
3,Cc1cccc(C(=O)NC2CCN(CC(=O)Nc3ccc4c(c3)OCO4)CC2)c1,-57.7%
4,CCn1c(=O)c2sccc2n2c(CCCC(=O)NCCc3ccc(S(N)(=O)=O)cc3)nnc12,-4.96%
5,Cc1cccc(C(=O)Oc2cc(C)[nH]c(=O)c2[N+](=O)[O-])c1,16.7%
6,O=C1CCN(CCc2ccccc2)CCN1CCSc1ccc(Br)cc1,-80.1%
7,O=C(NCCC1CCCCN1S(=O)(=O)c1cccs1)C(=O)Nc1ccccc1 (centres unmarked),-10.1%
8,O=C(NCc1ccccc1)C1(CC2CC(c3ccccc3)=NO2)CCNCC1 (centres unmarked),-7.21%
9,CCCNC(=O)NCCc1ccncc1,7.09%
10,O=C(CN1CCCC1)Nc1c(C(=O)C2CC2)oc2ccccc12,-9.92%
11,CCOC(=O)C1(CCOC)CCN(Cc2cccc(OCc3ccccc3)c2)CC1,-42.4%
12,C=CS(=O)(=O)c1ccc(Oc2ccc(S(=O)(=O)C=C)cc2)cc1,-64.3%
13,Cc1nn(-c2ccc(C(=O)OC(C)C)cc2)c(C)c1[N+](=O)[O-],4.98%
14,O=c1[nH]c(/C=C/c2ccccc2)c([N+](=O)[O-])c(=O)[nH]1,5.45%
15,CCOC(=O)COc1ccc(S(=O)(=O)Nc2ccc3c(c2)OCCO3)cc1,-3.24%
16,Cc1ccc2nc(N(CCCN(C)C)C(=O)c3ccco3)sc2c1.Cl,-65.4%
17,CN(C(=O)c1ccccc1OC1CCN(S(C)(=O)=O)CC1)C1CCOC1 (centres unmarked),11.7%
18,COc1cc(C(=O)NCC(=O)NC(C)c2ccc(-n3ccnc3)cc2)cc(OC)c1OC (centres unmarked),-3.06%
19,Cc1sc2ncnc(N3CCCCC3)c2c1C,-11.9%
20,Cc1ccc(-n2ncc3c2CC(C)(C)CC3NC(=O)CCc2cnn(C)c2)cc1 (centres unmarked),-52.6%
